FBW7 act = human FBW7 E3 ligase activation, primary screen; AID 1259310; 650,000 compounds, 0.13% hits; normalized activity (activation), % at 26.1 µM; AlphaScreen FBW7–phospho-cyclin E peptide binding, activator screen; Q969H0; in the data active = normalized activity above about 1.9%;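 also: purified mutant Fbw7 with reduced substrate affinity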
GPR151 activ = human GPR151 activation; 650,000 compounds, 1% hits; Q8TDV0; activation, % at 11.2 µM; AID 1508602; PathHunter beta-arrestin GPR151 cells, luminescence; in the data active = activation above about 4.9%
MITF inh = inhibitors of human MITF | O75030 | AlphaScreen MITF homodimerization, bead proximity signal | inhibition, % at 2.6 µM | 650,000 compounds, 0.91% hits; in the data active = inhibition above about 50%
Target sequence (O75030 whole entry, looked up): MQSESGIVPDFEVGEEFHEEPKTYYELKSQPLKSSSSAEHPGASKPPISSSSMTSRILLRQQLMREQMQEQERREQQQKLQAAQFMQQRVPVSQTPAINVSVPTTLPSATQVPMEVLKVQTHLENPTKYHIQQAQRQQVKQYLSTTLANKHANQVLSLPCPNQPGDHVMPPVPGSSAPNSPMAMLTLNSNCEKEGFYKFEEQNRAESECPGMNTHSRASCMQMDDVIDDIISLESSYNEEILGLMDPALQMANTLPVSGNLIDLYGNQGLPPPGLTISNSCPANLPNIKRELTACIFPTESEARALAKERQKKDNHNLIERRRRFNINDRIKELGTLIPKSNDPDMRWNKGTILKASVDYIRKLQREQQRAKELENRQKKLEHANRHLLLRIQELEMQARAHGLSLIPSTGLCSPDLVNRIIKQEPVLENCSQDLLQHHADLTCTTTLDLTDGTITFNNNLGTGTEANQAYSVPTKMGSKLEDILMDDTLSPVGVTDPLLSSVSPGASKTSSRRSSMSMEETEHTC
TEAD-YAP block = TEAD-YAP interaction inhibition. HEK-TIYL cells, TEAD-Gal4/YAP UAS-luciferase luminescence. inhibition, % at 9.12 µM. 640,000 compounds, 1.4% hits; in the data active = inhibition above about 32%
MITF inh conf = human MITF inhibition, confirmation; shares compounds with MITF inh; AlphaScreen MITF homodimerization, biotin/His-MITF beads; inhibition, % at 2.6 µM; 4,700 compounds, 16% hits; AID 1259372;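 active = inhibition above a cutoff derived from the DMSO control wells, cut at about 28% in these data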;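 also: inhibitors lower the bead chemiluminescence by keeping MITF from dimerizing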
AS interf DR = optically interferes with AlphaScreen signal in dose response | shares compounds with MITF inh | AlphaScreen optical interference counterscreen, cell-free | IC50, µM | 480 compounds, 6% hits | AID 1259373; call rule not given here
AlphaScreen intf2 = AlphaScreen optical interference, counter-screen; shares compounds with MITF inh; LysRS AlphaScreen counterscreen, signal interference, triplicate; inhibition, % at 2.6 µM; 4,700 compounds, 7.6% hits; AID 1259376;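 active = inhibition above a cutoff derived from the DMSO control wells, cut at about 30% in these data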
Numbers stand for hits; – = inactive; · = not tested or not shown; ! = not active in a repeat. A selection: hits, their analogues and other compounds. The true share with any hit is near 3.4%.

SMILES	FBW7 act	GPR151 activ	MITF inh	TEAD-YAP block	MITF inh conf	AlphaScreen intf2	others
O=C1N[C@H](Cc2ccccc2)C(=O)N2CCN(C(=O)NCc3ccccc3)C[C@H]12	–	–	68.6	–	63.7	–	AS interf DR=–
COc1ccc(OC)c(CN2CCC(C(=O)NC(C)c3ccccc3)CC2)c1 (stereo not drawn)	–	–	52	–	–	–
Cc1cc(-c2nnco2)c(C)n1-c1ccccc1	–	–	–	–	·	·
CC(=O)c1cccc(OCC(O)CNCc2cccc(C(F)(F)F)c2)c1 (stereo not drawn)	–	–	57	–	–	–
Cc1c(NC(=O)C(C)OC(=O)c2cc3c(s2)CCC3)c(=O)n(-c2ccccc2)n1C (stereo not drawn)	–	–	80	–	80	–	AS interf DR=–
Cc1cn2c3c(=O)n(C)c(=O)n(C)c3nc2n1CCc1ccccc1	–	–	55	–	–	–
O=C(OCCNC1=C(n2nnc3ccccc32)C(=O)c2ccccc2C1=O)c1ccccc1	–	–	–	–	·	·
O=C(N/N=C/c1cccs1)c1cc2ccccc2cc1O	–	–	–	–	·	·
CC(C)[C@@H]1NC(=O)[C@H]2CN(C(=O)NC3CCCCC3)CCN2C1=O	–	–	71	–	68	–	AS interf DR=–
Cc1ccc(-n2c(-c3ccco3)n[nH]c2=S)cc1C	–	–	–	–	·	·
CN(C)C1(CNCC(=O)Nc2ccc(F)cc2)CCCCC1	–	–	80	–	–	–
COc1ccc(OC)c(CNCc2ccc3c(c2)OCO3)c1	–	–	–	–	·	·
COc1ccc(S(=O)(=O)N2CCN(Cc3ccccc3[N+](=O)[O-])CC2)cc1	–	–	51.4	–	36.0	–
C=CCc1cc(C)ccc1OCCCNCCOC	–	–	58	–	–	–
CC(C)(C)c1ccc(OCc2nnc(SCc3nc(N)nc(Nc4ccccc4)n3)n2-c2ccccc2)cc1	–	–	–	–	·	·
NC(=O)c1cccc(CNC(=O)c2ccccc2C(N)=O)c1	–	–	–	–	·	·
N#Cc1cc([N+](=O)[O-])ccc1NC(=O)COC(=O)c1cc(-c2ccco2)nc2ccccc12	–	–	51	–	41	–	AS interf DR=–
COc1cc(CN2CCN(Cc3ccccc3[N+](=O)[O-])CC2)cc(OC)c1OC	–	–	61.7	–	–	–
N#Cc1c(SCC(=O)O)nc2c(c1-c1ccco1)CCC2	–	–	60	–	72	–	AS interf DR=–
CC1CCN(CC(=O)Nc2ccccc2N2CCOCC2)CC1	–	–	69	–	–	–
Clc1ccc(CN2CCN(CC3CC4C=CC3C4)CC2)cc1 (stereo not drawn)	–	–	–	–	·	·
CN(C(=O)Cc1ccc(NC2=NC3CS(=O)(=O)CC3S2)cc1)C1CCCCC1 (stereo not drawn)	–	–	58	–	56	42
COc1ccc(CN2CCN(C)CC2)cc1OCc1ccccc1	–	–	–	–	·	·
O=C(C1CCCN(Cc2ccc(Br)cc2)C1)N1CCCCC1 (stereo not drawn)	–	–	60	–	–	–
C/C(=N\NC(=O)c1ccc(C(=O)N/N=C(\C)c2ccc(F)cc2)cc1)c1ccc(F)cc1	–	–	–	–	·	·
SMILES	FBW7 act	GPR151 activ	MITF inh	TEAD-YAP block	MITF inh conf	AlphaScreen intf2	others
O=[N+]([O-])c1ccccc1CN1CCN(C2CCCCC2)CC1	–	–	64	–	–	–
Fc1cccc(CN2CCN(Cc3cccc4ccccc34)CC2)c1	–	–	86	–	–	–
CCCNc1cc(C)nc(-c2ccccc2)n1	–	–	–	–	·	·
CN1CCCN(Cc2c(F)cccc2F)CC1	–	–	78	–	–	–
Cc1ccc(C23CC4CC(CC(C4)C2)C3)cc1[N+](=O)[O-]	–	–	54	–	–	–
O=C(CN(c1ccccc1)S(=O)(=O)c1ccccc1)N1CCOCC1	–	–	–	–	·	·
COc1ccccc1NS(=O)(=O)c1cccc(S(=O)(=O)Nc2ccccc2OC)c1	–	–	–	–	·	·
CCOc1ccc(NC2=CC(=O)CCC2)cc1	–	–	–	–	·	·
Oc1ccccc1-c1cc(-c2ccccc2)no1	–	–	–	–	·	·
COc1cc(/C=C/C(=O)C(C)(C)O)cc(OC)c1OC	–	–	–	–	·	·
CCCCOc1ccc2c3c(c(=O)oc2c1)CCC3	–	–	–	–	·	·
N/C(=N\OC(=O)c1ccc(F)cc1)c1ccc(Cl)cc1	–	–	–	–	·	·
Cc1cccc(NC(=O)CCNS(=O)(=O)c2ccc3c(c2)c(=O)n(C)c(=O)n3C)n1	–	–	–	–	·	·
CC(C)C(=O)Nc1nc(-c2ccc(Br)s2)cs1	–	–	–	–	·	·
CC(=O)c1ccc(NC(=O)CSc2nnc3[nH]c(=O)c(C)c(C)n23)cc1	–	–	56	–	–	–
CCOc1cc(CN2CCN(Cc3ccccc3[N+](=O)[O-])CC2)ccc1OC	–	–	71.2	–	–	–
OCCOCCN1CCN(Cc2cc(Br)cs2)CC1	–	–	71	–	–	–
CCN1C(=O)NC(c2cc(Br)ccc2OC)C(C(=O)OC)=C1C (stereo not drawn)	–	–	59	–	–	–
COc1cc(CN2CCN(Cc3ccc4c(c3)OCO4)CC2)c([N+](=O)[O-])cc1OC	–	–	68.7	–	–	–
O=C(CN1CCN(C(=O)NCc2cccs2)CC1)c1ccco1	–	–	58	–	–	–
Cc1cc(C)c(S(=O)(=O)Nc2ccc(F)cc2)cc1C	–	–	–	–	·	·
CCCN1CCCc2cc(CCNS(=O)(=O)c3cccs3)ccc21	–	–	58	–	–	–
O=C(C1CCCN(Cc2ccc(Cl)cc2)C1)N1CCCCCC1 (stereo not drawn)	–	–	88	–	–	–
Cn1c(CN2CCN(C(=O)c3cc(=O)c4ccccc4o3)CC2)nc2ccccc21	–	–	86	–	–	–
COc1cccc(CNC(=O)Nc2ccc(Cl)c(Cl)c2)c1	–	–	–	–	·	·
SMILES	FBW7 act	GPR151 activ	MITF inh	TEAD-YAP block	MITF inh conf	AlphaScreen intf2	others
COc1ccc(CCNc2ccnc(N3CCOCC3)n2)cc1	–	–	–	–	·	·
Cc1ccccc1NC(=O)NC1(C(F)(F)F)Oc2ccc(Cl)cc2O1 (stereo not drawn)	–	–	–	–	·	·
CCC(=O)Nc1nnc(-c2ccc3c(c2)CCCC3)o1	–	–	–	–	·	·
FC(F)(F)c1ccccc1CN1CCOCC1	–	–	77	–	–	–
COc1ccc(NS(=O)(=O)c2ccc3c(c2)OCCO3)c(OC)c1	–	–	85	–	–	–
CCOc1ccccc1NS(=O)(=O)c1ccc2c(c1)OCCCO2	–	–	57	–	–	–
CC(=O)Nc1cccc(-c2csc(NCc3ccccc3)n2)c1	–	–	85	–	–	–
COc1ccccc1CN(C)CCc1ccccn1	–	–	67.0	–	–	–

High-throughput results: PubChem BioAssay, The Scripps Research Institute Molecular Screening Center
